Sampled rows, rich in hits. Any-hit rate of the full collection: about 2.8%.
ERa SRC1 inh: ERα–SRC-1 coactivator interaction inhibitors, primary screen, biochemical, TR-FRET, ERα LBD, estradiol-bound. hit rate 1.7% among 86,000. TR-FRET ER-alpha LBD / SRC-1 peptide. inhibition, % at 25.6 µM. AID 629, 2007; in the data active = inhibition above about 50%;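 also: 0% = receptor plus peptide control and 100% = peptide only without receptor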
Target sequence (P03372 whole entry, looked up, the tested form may be a part): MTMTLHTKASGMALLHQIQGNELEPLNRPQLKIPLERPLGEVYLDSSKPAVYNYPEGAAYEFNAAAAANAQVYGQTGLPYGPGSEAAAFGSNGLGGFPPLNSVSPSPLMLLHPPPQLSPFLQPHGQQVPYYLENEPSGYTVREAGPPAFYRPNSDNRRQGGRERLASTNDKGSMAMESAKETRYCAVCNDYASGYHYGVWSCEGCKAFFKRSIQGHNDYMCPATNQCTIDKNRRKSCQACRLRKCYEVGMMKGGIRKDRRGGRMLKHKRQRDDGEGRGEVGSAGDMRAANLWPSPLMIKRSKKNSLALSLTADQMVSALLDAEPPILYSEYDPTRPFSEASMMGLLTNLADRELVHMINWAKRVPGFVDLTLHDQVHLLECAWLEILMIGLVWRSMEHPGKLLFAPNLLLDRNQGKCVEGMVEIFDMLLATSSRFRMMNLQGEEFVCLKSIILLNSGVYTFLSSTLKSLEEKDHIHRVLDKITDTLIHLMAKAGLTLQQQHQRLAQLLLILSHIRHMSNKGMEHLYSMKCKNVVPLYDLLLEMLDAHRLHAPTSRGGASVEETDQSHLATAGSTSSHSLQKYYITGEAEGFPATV
ERb SRC1 inh: inhibitors of ERβ-SRC1 coactivator interaction, primary screen, biochemical, TR-FRET, ERβ LBD, SRC-1 peptide; TR-FRET ER-beta LBD / SRC1-Cy5 peptide binding; receptor agonist-loaded with 1 µM estradiol; inhibition, % at 25.6 µM; hit rate 1.3% among 86,000;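 active = compounds whose percent inhibition of the receptor-coactivator binding signal exceeds about 50% in the single-dose screen, limit read from the data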;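 also: 0% = receptor plus peptide wells without compound and 100% = peptide-only wells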
ERa coact pot: enhancers of ERα–SRC-1 coactivator binding, primary screen, biochemical, TR-FRET, ERα LBD, low estradiol; Estrogen receptor (Homo sapiens), P03372; coactivator binding (% of control), % at 25.6 µM; hit rate 1.3% among 86,000; TR-FRET ERalpha-LBD/SRC-Cy5 coactivator binding, 2 h; 100 = basal binding, no effect; AID 639, 2007; in the data active = activity above about 200%;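 also: binding measured in presence of low estradiol as agonist stimulus; 0% = peptide alone without receptor and 100% = receptor with peptide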
EphB4 antag: EphB4-ephrin-B2 interaction antagonists, primary screen, biochemical, TNYL-RAW peptide probe, fluorescence polarization; inhibition, % at 7 µM; EphB4 LBD / TNYL-RAW-Alexa532 peptide; AID 720, 2007; Ephrin type-B receptor 4 (Homo sapiens), P54760; hit rate 0.15% among 97,000;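 active = inhibition above the screen-wide mean inhibition plus 3 SD, cut at about 15% in these data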;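 also: 0% = DMSO wells and 100% = excess unlabeled TNYL-RAW peptide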
The depositor's hits bear a star; . = not tested or not shown; [ ] = another dose, or the depositor's remark.

SMILES	ERa SRC1 inh	ERb SRC1 inh	ERa coact pot	EphB4 antag
CCc1ccccc1N(C(=O)c1cccs1)C1C=CS(=O)(=O)C1 (stereo not given)	2	-8	114	-3
Cc1csc2nc(CCNS(=O)(=O)c3ccc4c(c3)OCCO4)cn12	54*	24	58	4
N#Cc1ccc(NC(=O)c2cc3cc4c5c(c3oc2=N)CCCN5CCC4)cc1	64*	49	71	.
COc1ccc(-c2noc(CSc3nc(-c4ccccc4)cc(=O)[nH]3)n2)cc1	-2	15	242*[fluorescence artefact?]	2
CC(=O)c1cccc(NC(=O)CSc2nnc(-c3ccc(S(=O)(=O)N4CCCC4)cc3)o2)c1	-21	-8	261*	1
CCN(CC)c1ccc(/C=c2/sc3nnc(-c4ccccc4C)n3c2=O)cc1	41	28	413*[fluorescence artefact?]	-2
Oc1[nH]c2ccccc2c1C1=NCCCC1	82*[fluorescence artefact?]	92*[fluorescence artefact?]	27	-2
CCCNc1nc(C)c(C(C)=O)cc1C#N	11	1	117	5
COCCN(CC(=O)NCc1ccccc1)C(=O)CCC(=O)Nc1ccccn1	15	8	74	-4
O=C(Nc1sc2c(c1C(=O)O)CCC2)c1cccs1	12	41	74	-1
COC(=O)c1sc(NC(=O)CSc2nc3cccnc3n2C2CCCCC2)nc1C	72*[fluorescence artefact?]	61*[fluorescence artefact?]	81	-11
COc1cc2c(cc1OC)C(c1ccc(-c3ccc(Cl)cc3Cl)o1)=NCC2	.	.	.	-2
Cc1nc(NCc2ccco2)c2c(C)c(C)sc2n1	2	-4	111	-1
COC(=O)c1cc(OC)c(OC)cc1NC(=O)c1oc2ccccc2c1C	-3	-5	144	-2
Clc1ccc(-n2ncc3c(NCC4CCCO4)ncnc32)cc1 (stereo not given)	26	55*[fluorescence artefact?]	73	.
COC(=O)c1ccc(-n2nnnc2SCC(=O)Nc2ccccc2OC)cc1	58*[fluorescence artefact?]	25	170	6
O=C(CSc1oc(-c2ccc(F)cc2)nc1S(=O)(=O)c1ccc(F)cc1)NCC1CCCO1 (stereo not given)	15	16	86	2
Cc1cc(NC(=O)CSc2nnc(-c3ccoc3C)o2)no1	-9	-7	116	-14
Cc1cc(C)c(NC(=O)Cn2cc3c(n2)CCCC3)c(C)c1	99*[fluorescence artefact?]	-10	115	.
CCOC(=O)c1ccc(NC(=O)Cn2nnc(-c3ccccc3)n2)cc1	9	7	104	-4
COc1ccc(N2CCN(C(=O)CCCn3c(=O)[nH]c4ccsc4c3=O)CC2)cc1	-4	75*	104	1
Cc1[nH]c2ccccc2c1[C@H]1[C@@H](CC#N)C1(C)C	-1	-8	103	0
COc1ccc(-n2nc3c(c2NC(=O)c2cc4ccccc4oc2=O)CS(=O)(=O)C3)cc1	63*	66*[fluorescence artefact?]	86	.
Cc1nnc(NCc2ccncc2)c2ccccc12	60*[fluorescence artefact?]	50*[fluorescence artefact?]	179	-4
COc1ccc(CCNS(=O)(=O)c2ccc(S(=O)(=O)N3CCCC3)cc2)cc1OC	7	88*[fluorescence artefact?]	108	-4
SMILES	ERa SRC1 inh	ERb SRC1 inh	ERa coact pot	EphB4 antag
CCN(CC)S(=O)(=O)c1cccc2cc(C(=O)O)c(O)cc12	-8	3	99	4
CCCCN1CCc2c([nH]c3c(C)cccc23)C1=O	-9	-10	587*[fluorescence artefact?]	.
O=C1Nc2ccccc2C12OCCS2 (stereo not given)	-5	54*	96	.
CCOC(=O)N1CCN(C(=O)c2ccc(NC(=O)c3ccc(C)cc3)cc2)CC1	29	-9	105	8
CCCCCCN=CC1=C(O)C(C(=O)OC)C(C)(C)CC1=O (stereo not given)	42	60*	54	-1
CCOC(=O)N1CCc2c(sc(NC(=O)c3ccc(S(=O)(=O)N4CCCC4)cc3)c2C#N)C1	34	21	245*	.
Cc1cccc(NC(=O)C2CCN(S(=O)(=O)c3c(C)nn(C)c3C)CC2)n1	2	57*	114	.
O=C(O)c1ccc(NC(CSCc2cccc(F)c2)C(=O)O)c([N+](=O)[O-])c1 (stereo not given)	-11	0	101	6
CCOC(=O)c1ccc(N2C(=O)c3n[nH]c(C)c3C2c2ccccn2)cc1 (stereo not given)	12	32	47	1
CCN1CCN(C(=S)c2ccc(OCC(=O)N3CCOCC3)cc2)CC1	-9	-22	94	3
O=C(NCc1ccco1)c1cc2ccc(O)cc2oc1=O	64*	72*	91	1
O=C(Cn1nc(Cl)nc1Cl)c1cc2ccccc2oc1=O	55*[fluorescence artefact?]	37	81	0
Cc1cc(SCC(=O)NC(=O)NCc2ccco2)nc2ccccc12	9	5	127	-1
O=[N+]([O-])/C=C/c1cn(Cc2ccc(F)cc2)c2ccccc12	.	.	.	16*
NC(=O)c1sc2cc(C(F)(F)F)cnc2c1-c1cccs1	0	3	111	-7
N#Cc1c(NC(=O)CN2CCN(S(=O)(=O)c3ccc4c(c3)OCCO4)CC2)sc2c1CCC2	69*[fluorescence artefact?]	53*[fluorescence artefact?]	27	3
Cc1cc(C)n2c(SC/C(O)=C(\C#N)c3nc4ccccc4[nH]3)nnc2n1	97*[fluorescence artefact?]	69*[fluorescence artefact?]	0	-8
O=C(CSc1nccn1Cc1ccccc1)NCc1ccccc1	-2	1	118	4
Cc1ccc(S(=O)(=O)NCCn2c(C)cc3ccccc32)cc1	-14	-7	376*	0
COC(=O)CN(c1ccc(F)cc1)S(=O)(=O)c1ccc2c(c1)OCCO2	-1	-5	116	5
CC1CCN(c2nc3c(c(=O)[nH]c(=O)n3C)n2Cc2ccccc2Cl)CC1	-1	3	82	0
COc1ccc(NC(=O)c2cccs2)cc1NC(=O)c1ccco1	-2	-5	92	-1
CCc1nc2sc3c(c2c(=O)n1N)CCC3	-31	-27	98	3
Cc1cc(N2C(=O)C3CC=CCC3C2=O)no1 (stereo not given)	-5	1	104	-2
Cc1ccc(CNc2ccc(O)cc2)cc1	35	65*[fluorescence artefact?]	72	1
SMILES	ERa SRC1 inh	ERb SRC1 inh	ERa coact pot	EphB4 antag
COc1cccc2sc(Nc3nnc(-c4cccs4)o3)nc12	16	14	89	-7
COc1ccc(NC(=O)COC(=O)c2c3c(nc4ccccc24)CCCC3)cc1Cl	.	.	.	4
Clc1cccc2sc(-c3nnc(-c4ccccc4)o3)c(Cl)c12	-2	-5	109	-3
CCOc1ccc(NC(=O)CN2CCN(CC(=O)Nc3ccc(F)cc3)CC2)cc1	-14	-6	109	3
COC(=O)c1ccc(CSc2nc3c(cnn3-c3ccccc3)c(=O)[nH]2)o1	-38	-18	258*[fluorescence artefact?]	-1
COc1ccc(N2Cc3cccc(C(=O)N4CCN(C(=O)c5ccco5)CC4)c3C2=O)cc1	71*	68*	84	3
O=C(Cc1ccccc1)Nc1cccc(N2CCCC2)c1	58*[fluorescence artefact?]	28	43	-1
COc1cccc2c(=O)n(CC(=O)N3CCCc4ccccc43)ccc12	-1	-6	99	3
